Data: PubChem BioAssay (NCATS)
Records with an inconclusive call do not appear. Active and inactive are the calls of the source. Calls come from the whole dose curve; as a rule, active = well fitted curve in the direction sought with a large enough effect; inconclusive = small, poorly fitted or top-dose-only effect, or another doubt; inactive = no such curve, though single readings can be large; an effect the other way counts as inactive or inconclusive.

Experiments:
[1] = Cellular Toxicity (caspase-3) Mesangial (AID 660); conditions: mesangial cells, normalized: DMSO 0%, 100 µM tamoxifen 100%; at 91.7 µM (top of the series);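 note: combined caspase 3 and 7 activity read by Caspase-Glo luminescence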
Summary of the method: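 Human renal glomerular mesangial cells, 1000/well, 5 h at 37 C before 16 h compound treatment. Caspase-Glo 3/7 luminescence after 20 min; normalized to DMSO and 100 uM tamoxifen, AC50 from Hill fit.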

[2] = Cellular Toxicity (caspase-3) SK-N-SH (AID 661);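 note: 0% = DMSO basal and 100% = 10 µM staurosporine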
Summary of the method: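 Human SK-N-SH neuroblastoma cells, 1500/well, were exposed to compounds for 16 hours at 37 °C. Caspase-Glo 3/7 luminescence was normalized to DMSO (basal) and 10 uM staurosporine (100%), and AC50 came from a Hill fit.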

[3] = Cellular Toxicity (caspase-3) H-4-II-E (AID 663); conditions: H-4-II-E rat hepatoma, scaled: DMSO 0%, 100 µM tamoxifen 100%; at 92.2 µM (top of the series);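 note: cells exposed to compound for 16 hr before readout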
Summary of the method: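 Rat hepatoma H-4-II-E cells (1500/well) plated 5 hr, then exposed to compound titrations for 16 hr at 37 °C. Caspase-Glo 3/7 luminescence read after 20 min at RT; data normalized to DMSO and 100 uM tamoxifen, AC50 from Hill fits.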

[4] = Cellular Toxicity (caspase-3) Hek293 (AID 664); conditions: HEK293 caspase-3 activation, DMSO = 0%, 100 µM tamoxifen = 100%; at 92.2 µM (top of the series);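 note: cells exposed to compound for 16 h at 37 °C before readout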
Summary of the method: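 HEK293 cells in complete medium treated 16 h at 37 °C, then Caspase-Glo 3/7 luminescence read after 20 min at room temperature. Normalized to DMSO and 100 uM tamoxifen; AC50 from Hill fit of concentration-response.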

[5] = Cellular Toxicity (caspase-3) N2a (AID 665);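 note: compound exposure lasted 16 h at 37 °C before readout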
Summary of the method: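 Mouse N2a neuroblastoma cells, 1500 per well, treated 16 h at 37 °C in complete medium; caspase-3/7 activity by Caspase-Glo luminescence after 1 h. Normalized to DMSO and 10 uM staurosporine; AC50 from Hill fits.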

[6] = Cellular Toxicity (caspase-3) NIH 3T3 (AID 666);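 note: caspase signal read after 16 h compound exposure; 0% = DMSO basal and 100% = 100 µM tamoxifen stimulation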
Summary of the method: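 Mouse NIH 3T3 fibroblasts (1000/well) treated 16 h at 37 C; caspase-3/7 activity measured by Caspase-Glo 3/7 luminescence after 20 min. Normalized to DMSO and 100 uM tamoxifen; AC50 from Hill fits.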

[7] = Cellular Toxicity (caspase-3) Renal Proximal Tubule (AID 667); conditions: Potency: caspase-3 activation;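 note: cells exposed to compound for 16 hours at 37 °C before detection; 0% = DMSO basal and 100% = 10 µM staurosporine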
Summary of the method: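 Primary rat proximal tubule cells, 1000/well, 5 h plating at 37 °C, then compound 16 h at 37 °C. Caspase-Glo 3/7 reagent, 1 h RT, luminescence. Normalized to DMSO (basal) and 10 uM staurosporine (100%); Hill-fit AC50.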

[8] = biological target: Cytochrome P450 3A4 (Homo sapiens) (UniProt P08684); assay: qHTS Assay for Inhibitors and Substrates of Cytochrome P450 3A4 (AID 884); note: % is set by controls: 0 for no effect and ±100 for the full control effect; nearly all actives have a fitted effect of over 50% in size
Summary of the method: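 20 nM human CYP3A4 with 25 uM Luciferin-PPXE (at KM) in 200 mM KPO4, preincubated 10 min with compound; NADPH regeneration started a 60 min RT reaction. Luciferin detected by luminescence, normalized to 57 uM ketoconazole as full inhibition.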

[9] = Cell Viability - LYMP2-001 (AID 921);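 note: 0% = DMSO only and full inhibition = tetraoctylammonium bromide control wells; nearly all actives have a fitted effect of over 70% in size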
Summary of the method: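 Human lymphoblastoid cells (Coriell), 2500 per well, were preincubated 5 hr at 37 C, then exposed to compounds in complete medium for 24 hr at 37 C. Cellular ATP was read by CellTiter-Glo luminescence; AC50 from Hill fits of concentration-response data.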

[10] = MultiTox-Fluor Cytotoxicity Assay - LYMP1-001 - Dead Cells (AID 946);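 note: 0% = DMSO and 100% = tetraoctylammonium bromide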
Summary of the method: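 AC50 from Hill fit of concentration-response; data normalized to DMSO (basal) and 15 uM tetraoctylammonium bromide (100%). LYMP1-001 lymphoblastoid cells, 2500/well, 16 hr compound at 37 C; dead-cell protease fluorescence, Ex/Em 485/520.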

[11] = MultiTox-Fluor Cytotoxicity Assay - LYMP1-001 - Live Cells (AID 947);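 note: 0% = DMSO only and full inhibition = tetraoctylammonium bromide control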
[12] = Cell Viability - LYMP1-002 - Assay at 16 hr (AID 948);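 note: 0% = DMSO alone and full effect = 92 µM tetraoctylammonium bromide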
Summary of the method: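 Human lymphoblastoid cells (LYMP1-002), 2500/well, were preincubated 5 hr at 37 C, then exposed to compounds for 16 hr at 37 C in complete medium. Cellular ATP was read by CellTiter-Glo luminescence after 30 min at room temperature; AC50 from Hill fits.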

[13] = MultiTox-Fluor Cytotoxicity Assay - LYMP1-002 - Live Cells (AID 955); note: % is set by controls: 0 for no effect and ±100 for the full control effect
Summary of the method: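 Human lymphoblastoid LYMP1-002 cells, 2500/well, treated 16 h at 37 C in complete medium. Live-cell protease activity via GF-AFC fluorescence (Ex/Em 405/510) after 60 min reagent incubation; AC50 from Hill fits.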

[14] = MultiTox-Fluor Cytotoxicity Assay - LYMP1-003 - Dead Cells (AID 961);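 note: 0% = DMSO and 100% = tetraoctylammonium bromide; nearly all actives have a fitted effect of over 70% in size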
Summary of the method: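 Human lymphoblastoid LYMP1-003 cells (2500/well) were treated with compounds for 16 hr at 37 C in complete medium. Dead-cell protease release was read by bis-AAF-R110 fluorescence (Ex/Em 485/520). AC50 came from Hill fits, normalized to DMSO and 15 uM tetraoctylammonium bromide.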

[15] = MultiTox-Fluor Cytotoxicity Assay - LYMP1-003 - Live Cells (AID 962);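 note: 0% = DMSO only and full loss = 92 µM tetraoctylammonium bromide; cytotoxic hits lower the live-cell protease signal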
Summary of the method: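 LYMP1-003 lymphoblastoid cells, 2500/well in complete medium, treated 16 h at 37 C; live-cell protease cleavage of GF-AFC read by fluorescence (Ex/Em 405/510) after 60 min reagent; AC50 from Hill fits of concentration-response.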

[16] = Cell Viability - LYMP1-003 - Assay at 24 hr (AID 963);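 note: plate controls were DMSO only for no effect and tetraoctylammonium bromide positive control for full effect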
Summary of the method: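 Human lymphoblastoid LYMP1-003 cells, 2500/well, treated 24 h at 37 C in complete medium. Viability read as intracellular ATP by CellTiter-Glo luminescence after 30 min at room temperature; AC50 from Hill-equation fits of qHTS concentration-response.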

[17] = Cell Viability - LYMP1-003 - Assay at 40 hr (AID 964); note: % is set by controls: 0 for no effect and ±100 for the full control effect; nearly all actives have a fitted effect of over 60% in size
Summary of the method: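 LYMP1-003 human lymphoblastoid cells, 2500/well, preincubated 5 h at 37 C, then treated with compound for 40 h at 37 C. Intracellular ATP read by CellTiter-Glo luminescence after 30 min at room temperature; AC50 from Hill-equation fits.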

[18] = Cell Viability - LYMP2-003 (AID 965);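 note: cells exposed to compounds for 24 h before reading; 0% = DMSO only and full effect = 92 µM tetraoctylammonium bromide; nearly all actives have a fitted effect of over 50% in size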
Summary of the method: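 Human lymphoblastoid cells (2500/well) were pre-incubated 5 hr at 37 C, then exposed to compounds over a concentration range for 24 hr at 37 C. Intracellular ATP was read by CellTiter-Glo luminescence; AC50 came from Hill-equation fits.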

[19] = MultiTox-Fluor Cytotoxicity Assay - LYMP1-002 - Dead Cells (AID 960);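 note: 0% = DMSO and 100% = tetraoctylammonium bromide; nearly all actives have a fitted effect of over 60% in size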
Summary of the method: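 Human lymphoblastoid LYMP1-002 cells, 2500/well, treated 16 h at 37 C; dead-cell protease cleavage of bis-AAF-R110 read by fluorescence (485/520); normalized to DMSO and 15 uM tetraoctylammonium bromide; AC50 from Hill fit.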

Chain of Cytochrome P450 3A4 (Homo sapiens) (P08684 whole entry, looked up): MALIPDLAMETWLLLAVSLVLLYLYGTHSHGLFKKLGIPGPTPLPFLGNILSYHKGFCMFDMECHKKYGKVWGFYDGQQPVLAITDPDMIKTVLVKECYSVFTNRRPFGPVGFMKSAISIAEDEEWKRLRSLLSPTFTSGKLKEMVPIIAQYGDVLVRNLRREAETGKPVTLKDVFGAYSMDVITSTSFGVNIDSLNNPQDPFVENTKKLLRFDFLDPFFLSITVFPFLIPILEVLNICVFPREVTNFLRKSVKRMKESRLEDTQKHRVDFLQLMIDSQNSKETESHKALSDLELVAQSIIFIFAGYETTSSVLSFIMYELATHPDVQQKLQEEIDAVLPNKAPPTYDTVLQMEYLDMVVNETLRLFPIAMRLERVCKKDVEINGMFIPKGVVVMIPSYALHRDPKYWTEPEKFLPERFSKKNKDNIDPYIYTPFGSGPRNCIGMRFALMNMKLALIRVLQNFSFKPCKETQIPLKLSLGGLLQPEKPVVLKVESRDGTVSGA

Cc1ccc(C)cc1
inactive: caspase-3 activation [1] -0.809% | outcome [2] | caspase-3 activation [3] 1.14% | caspase-3 activation [4] -2.53% | outcome [5] | outcome [6] | Potency [7] | Potency [8] | Potency [9] | outcome [10] | outcome [11] | outcome [12] | outcome [13] | Potency [14] | Potency [15] | Potency [16] | Potency [17]

CCC1CO1 (stereo not given)
inactive: caspase-3 activation [1] 0.872% | outcome [2] | caspase-3 activation [3] 2.93% | caspase-3 activation [4] -0.425% | outcome [5] | outcome [6] | Potency [7] | Potency [8] | Potency [9] | outcome [10] | outcome [11] | outcome [12] | outcome [13] | Potency [15] | Potency [17]

Cc1cccc(Br)c1
inactive: caspase-3 activation [1] -0.167% | outcome [2] | caspase-3 activation [3] 0.836% | caspase-3 activation [4] -1.49% | outcome [5] | outcome [6] | Potency [7] | Potency [8] | Potency [9] | outcome [10] | outcome [11] | outcome [12] | outcome [13] | Potency [14] | Potency [15] | Potency [16] | Potency [18]

Oc1c(Cl)ccc(Cl)c1Cl
inactive: caspase-3 activation [1] 0.532% | outcome [2] | caspase-3 activation [3] 0.28% | caspase-3 activation [4] 4.28% | outcome [5] | outcome [6] | Potency [7] | Potency [8] | Potency [9] | outcome [10] | outcome [11] | outcome [12] | outcome [13] | outcome [19] | Potency [15] | Potency [16] | Potency [17] | Potency [18]

CC(C)N(C)C
inactive: caspase-3 activation [1] 0.455% | outcome [2] | caspase-3 activation [3] 0.576% | caspase-3 activation [4] 1.04% | outcome [5] | outcome [6] | Potency [7] | Potency [8] | Potency [9] | outcome [10] | outcome [11] | outcome [12] | outcome [13] | Potency [14] | Potency [15] | Potency [16] | Potency [17] | Potency [18]

CNC(=O)c1ccccc1
inactive: caspase-3 activation [1] 0.192% | outcome [2] | caspase-3 activation [3] -1.03% | caspase-3 activation [4] -0.658% | outcome [5] | outcome [6] | Potency [7] | Potency [8] | Potency [9] | outcome [10] | outcome [11] | outcome [12] | outcome [13] | outcome [19] | Potency [15] | Potency [16] | Potency [17] | Potency [18]

CC(=O)Nc1ccccc1C
inactive: caspase-3 activation [1] 2.04% | outcome [2] | caspase-3 activation [3] 1.63% | caspase-3 activation [4] 3.57% | outcome [5] | outcome [6] | Potency [7] | Potency [8] | Potency [9] | outcome [10] | outcome [11] | outcome [12] | outcome [13] | Potency [14] | Potency [15] | Potency [16] | Potency [17] | Potency [18]

Cc1cccc2ccccc12
inactive: caspase-3 activation [1] 0.763% | outcome [2] | caspase-3 activation [3] 0.93% | caspase-3 activation [4] 0.828% | outcome [5] | outcome [6] | Potency [7] | Potency [8] | Potency [9] | outcome [10] | outcome [11] | outcome [12] | outcome [13] | Potency [14] | Potency [15] | Potency [17] | Potency [18]

CC(=O)OCCC(C)C
inactive: caspase-3 activation [1] 0.804% | outcome [2] | caspase-3 activation [3] -0.942% | caspase-3 activation [4] -0.0363% | outcome [5] | outcome [6] | Potency [7] | Potency [8] | Potency [9] | outcome [10] | outcome [11] | outcome [12] | outcome [13] | Potency [15] | Potency [16] | Potency [17] | Potency [18]
